This note sets out measurements from PubChem BioAssay (NCI).

This is part of a sample that, as a whole, favours compounds with a hit. Of some 83,000 tested, about 20% had one in any assay.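 The endpoint reported here, percent growth, reads 100 for growth as untreated, 0 for no net growth and -100 for all cells dead.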 Unmarked numbers belong to inactive results. Calls of active or inactive are those of the source.

The test concerns SNB-19 CNS. Nature of the test: NCI-60 one-dose screen, 48 h (100 = growth as untreated, 0 = no growth, -100 = all killed). Particulars: 10 µM unless noted. The protocol: Growth inhibition of the SNB-19 human tumor cell line is measured as a screen for anti-cancer activity. Cells are grown in 96 well plates and exposed to the test compound for 48 hours. Compounds are tested at a single concentration, which is 10^-5 M for most compounds. The reported endpoint is percent growth (GI% or GIPRCNT), where numbers from 0 - 100% represent growth inhibition, and numbers from -100% - 0 represent cell death. For example, a value of 40 represents 60% growth inhibition. A value of 0 means no net growth occurred over the course of the experiment. A value of -40 indicates 40% of cells at the beginning of the experiment died by the end of the experiment. A value of -100 means all cells are dead at the end of the experiment.
NCI-60 Human Tumor Cell Lines Screen was performed using the standard one-dose NCI protocol, which is described in more detail at https://dtp.cancer.gov/discovery_development/nci-60/default.htm.
Compounds with GIPRCNT values below 10 were considered active. Activity score was based on GIPRCNT using the following formula: […]
Score is 0 for GIPRCNT values of 100 or above, 50 for GIPRCNT values of 0, and 100 for GIPRCNT values of -100.
Consider `Nc1c(C(=O)Nc2cccc3ccccc23)sc2nc3c(cc12)CCCC3`, for which the growth was 39.2%.

For `CC(=O)OC(C)COc1ccc(-c2ccccc2)cc1` (stereo not given), the growth was 103%.

`N#Cc1c(-c2ccc(O)cc2)c2c(N)nn(-c3ccccc3)c2[nH]c1=O`: the growth was 99.8%.

As to `Cc1cc(N(CCNc2ccnc3cc(Cl)ccc23)Cc2ccco2)nc(Cl)n1`, the growth was 15.4%.

For the compound `Cc1[c-]onc1C.Cc1[c-]onc1C.[Ag].[Ag].[NH-]S(=O)(=O)c1ccc(N=Nc2cc(N=Nc3ccc(S([NH-])(=O)=O)cc3)c3c(NC(=O)C(Cl)Cl)cccc3c2OC(=O)C(Cl)Cl)cc1`, the growth was 86.6%.

With `COc1ccc(C2(Cl)c3ccccc3N(c3ccccc3)c3ccccc32)cc1`, the growth is 6.63% (active).

Consider `O=C1CCC/C=C\C[C@H]2C=C(Cl)C(=O)/C2=C/C[C@H](CCCCC(F)(F)F)OC(=O)CCC/C=C\C[C@H]2C=C(Cl)C(=O)/C2=C/C[C@H](CCCCC(F)(F)F)O1`, for which the growth was -37.9% [7.5 µM] (active).

For the compound `COc1cc(-c2cc3ncccc3c3[nH]c(=O)c4cccnc4c23)cc(OC)c1OC`, the growth is 53.7%.

Regarding `O=[N+]([O-])c1ccc(N/N=C(\C(=N/Nc2ccc([N+](=O)[O-])cc2[N+](=O)[O-])c2ccccc2)c2ccccc2)c([N+](=O)[O-])c1`, the growth was 102%.

On to `O=c1c2sc3ncc(Br)cc3c2ncn1-c1cccc(Cl)c1`, for which the growth is 89.5%.

For the compound `O=c1c(CNc2ccc(S(=O)(=O)Nc3nccs3)cc2)coc2ccccc12`, the growth is 95.4%.

Consider `C=C1C(=O)O[C@H]2[C@H]1CC/C(Cn1cc(-c3ccc(OC)cc3)nn1)=C\CC[C@@]1(C)O[C@@H]21`, for which the growth was 69.5%.

Consider `C=C(C)[C@@H]1CC[C@]2(C)[C@H](CC=C3[C@@H]4CC(C)(C)CC[C@]4(C(=O)OC)CC[C@]32C)[C@@]1(C)CC/C(N)=N/O`, for which the growth is 67.9%.

Regarding `O=C(O)c1cccc2c1Cc1cc([N+](=O)[O-])ccc1-2`, the growth was 108%.

`Nc1c(C(=O)Nc2cccc(Br)c2)sc2nc3c(cc12)C(=O)CCC3`: the growth is 32.7%.

For the compound `CC1c2ccccc2N(S(=O)(=O)c2ccccc2)C1C` (stereo not given), the growth was 91.5%.

As to `COc1ccc(-c2nc3ncccn3c2-c2nc3ccc(Br)cc3[nH]2)cc1`, the growth is 89.9%.

Regarding `CCN1CCN(C(=O)[C@]23CC[C@@H](C)[C@H](C)[C@H]2C2=CC[C@@H]4[C@@]5(C)C/C(=C/c6cccc(OC)c6OC)C(=O)C(C)(C)[C@@H]5CC[C@@]4(C)[C@]2(C)CC3)CC1`, the growth was 53.1%.

Regarding `CCOC(=O)N1CCN(CCCCOc2ccc(C(C)(C)CC)cc2)CC1`, the growth is 108%.

As for `OCC12CCCC(CO)(COC1)C2O` (stereo not given), the growth was 116%.

On to `COc1cc(-c2nc(-c3ccccc3)c(-c3ccccc3)[nH]2)cc(OC)c1O`, for which the growth was 20.1%.

Consider `Cc1nn(-c2ccc(Cl)cc2)c(=O)n1CCn1cnc2ccccc21`, for which the growth was 113%.

For the compound `COC(=O)[C@]12CC[C@@H](C)[C@H](C)[C@@H]1C1=CC[C@@H]3[C@@]4(C)C[C@@H](OC(C)=O)[C@H](O)[C@@](C)(CO)[C@@H]4[C@H](O)C[C@@]3(C)[C@]1(C)CC2`, the growth is -71.7% (active).

On to `N#CC1c2ccccc2-c2ccccc2N1C(=O)c1ccccc1` (stereo not given), for which the growth is 53.6%.

For `COC(=O)[C@]12CC[C@@H](C)[C@H](C)[C@@H]1C1=CC[C@@H]3[C@@]4(C)C[C@@H](OC(C)=O)[C@H](OC(C)=O)[C@@](C)(COC(C)=O)[C@@H]4[C@H](O)C[C@@]3(C)[C@]1(C)CC2`, the growth is 24.2%.

In the case of `CC1=NN(c2ccc(S(=O)(=O)O)cc2Cl)C(=O)C1`, the growth is 96.2%.

Turning to `O=C1/C(=C\c2ccc(Br)o2)SC(=S)N1CCc1ccc(O)cc1`, the growth was 88.1%.

In the case of `COc1ccc(-c2nc(Nc3ccc(-c4nc5ccccc5[nH]4)cc3)nc(N3CCOCC3)n2)cc1`, the growth was 17.5%.

Consider `Cn1cc(-c2csc(-c3cn(C(=O)OC(C)(C)C)c4ccc(Br)cc34)n2)c2cccnc21`, for which the growth was 93.2%.

Consider `COc1cc(-c2c(C#N)c(-c3cccs3)nc3c2c(-c2ccccc2)nn3-c2ccccc2)ccc1O`, for which the growth was 98.9%.

For `COc1cc(-c2cc3ncccc3c3nc(N)c4cccnc4c23)cc(OC)c1OC`, the growth was 44.5%.

In the case of `COc1ccc(C2=NN(c3nc(-c4ccc(OC)cc4)c(C#N)c(=O)n3C)C(=O)CC2)cc1`, the growth was 96.7%.

On to `Cc1nn(-c2ccc(Br)cc2)c2nc3[nH]c(=O)[nH]c(=O)c3nc12`, for which the growth was 104%.

In the case of `Nc1c(C(=O)Nc2c(Cl)cccc2Cl)sc2nc3c(cc12)C(=O)CCC3`, the growth was 39.6%.

As for `Fc1ccc2[nH]cc(-c3nc(-c4c[nH]c5ncccc45)cs3)c2c1`, the growth is 63.8%.

For `COc1cc(/C=N/Nc2ncnc3c2c(C)nn3-c2ccc(F)cc2)ccc1O`, the growth is 93.3%.

Turning to `Cc1cc(N(CCCNc2ccnc3cc(Cl)ccc23)Cc2ccco2)nc(N2CCOCC2)n1`, the growth is 78.1%.

For `CN1CCN(c2nc(-c3cccc4ccccc34)nc3sc4c(c23)CCCCCC4)CC1`, the growth is 91.5%.

As for `CN(C)CCCC1(c2ccc(F)cc2)OCc2cc(-c3ccc(C(F)(F)F)nc3)ccc21` (stereo not given), the growth was 76.7%.

As to `Cc1ccc(-c2nc3ccc(Cl)cc3c(=O)n2N2C(=O)CSC2c2ccccc2Cl)cc1` (stereo not given), the growth is 75.2%.
